Source: PubChem BioAssay (NCI)
The panel holds about 83,000 compounds, 20% with a hit somewhere; the sample as a whole holds those more often.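 Assay: single dose, 48 h. Readout: percent growth (0 = no net growth; negative = cell death). Active: <10.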 Calls of active or inactive are those of the source.

Key:
Experiment in all cases: NCI-60 one-dose screen, 48 h (100 = growth as untreated, 0 = no growth, -100 = all killed)
Settings in all cases: 10 µM unless noted
[1] = system: NCI-H23 lung
[2] = system: NCI-H226 lung
[3] = system: NCI-H322M lung
[4] = system: HOP-62 NSCLC
[5] = system: NCI-H460 lung
[6] = system: NCI-H522 lung
[7] = system: A549/ATCC NSCLC
[8] = system: 786-0 renal
[9] = system: COLO 205 colon
[10] = system: DU-145 prostate
[11] = system: K-562 leukemia
[12] = system: MDA-MB-231 breast
[13] = system: RXF 393 renal
[14] = system: SF-268 CNS
[15] = system: SF-295 CNS
[16] = system: SF-539 CNS
[17] = system: UACC-257 melanoma
[18] = system: M14 melanoma
[19] = system: HCT-15 colon
[20] = system: MALME-3M melanoma

Measured: growth

COc1ccc(-c2cc(Cc3cccs3)c(=O)n(Cn3cncn3)n2)cc1
inactive: [1] 102% | [2] 96.3% | [3] 100% | [4] 110% | [5] 112% | [6] 91.6% | [7] 97.3% | [8] 104% | [9] 117% | [10] 124% | [11] 98.3% | [12] 87.5% | [13] 110% | [14] 110% | [15] 98.9% | [16] 101% | [17] 105% | [18] 107% | [19] 101%

Cc1c(C(N)=O)sc2c1C(=O)N(Cc1ccccc1)C1=NN=C(c3ccc(Cl)cc3)CN12
inactive: [1] 58.9% | [2] 73.9% | [3] 38.1% | [4] 66.3% | [5] 28% | [6] 67.1% | [7] 46% | [8] 43% | [10] 46.1% | [20] 58.9% | [12] 37.3% | [13] 51.3% | [14] 38.6% | [15] 29.1% | [16] 53.2% | [17] 59.8% | [18] 41.5% | [19] 22.6%

O=C1Cc2cc(CCN3CCN(CCOCCO)CC3)c(Cl)cc2N1Cc1ccc(-c2ccccc2-c2nn[nH]n2)cc1
inactive: [1] 85.8% | [2] 81.8% | [3] 108% | [4] 91.6% | [5] 90% | [6] 79.4% | [7] 87.1% | [8] 86.8% | [10] 117% | [20] 91.8% | [12] 92.1% | [13] 113% | [14] 117% | [15] 93.5% | [17] 81.4% | [18] 92.6% | [19] 86.6%

COc1cc(C2NC(c3ccc(Cl)cc3)C(C)C(=NC(=O)c3cnccn3)C2C)cc(OC)c1OC (configuration not stated)
inactive: [1] 90.7% | [2] 102% | [3] 113% | [4] 117% | [5] 103% | [6] 85.4% | [7] 98.8% | [8] 91.6% | [10] 115% | [20] 79.8% | [12] 104% | [13] 93.8% | [14] 97.2% | [15] 106% | [16] 89.8% | [17] 120% | [18] 96.9% | [19] 81%

CSc1nc2c(c(=O)n1C)C(c1ccccc1)C1=C(N2)/C(=C/c2ccccc2)CCC1 (configuration not stated)
active: [15] 7.45%
inactive: [1] 54.8% | [2] 74.1% | [3] 86% | [4] 94.3% | [5] 54.3% | [6] 24.5% | [7] 86.2% | [8] 54.6% | [10] 72.2% | [20] 70.4% | [12] 53.5% | [13] 36.9% | [14] 62.6% | [16] 63.4% | [17] 52.2% | [18] 65.9% | [19] 58.9%

Cc1nc(N)[nH]c(=O)c1C
inactive: [1] 97.4% | [2] 97% | [3] 96.6% | [4] 103% | [5] 106% | [6] 102% | [7] 103% | [8] 103% | [10] 109% | [11] 86.9% | [20] 156% | [12] 102% | [13] 104% | [14] 114% | [16] 107% | [17] 87% | [18] 105% | [19] 122%

O=C(Nc1ccccc1Cl)c1cnc2ccc(C3CCNCC3)cn12
active: [6] 2.54%
inactive: [1] 95% | [2] 65% | [3] 23.1% | [4] 58.3% | [5] 86.4% | [7] 66.7% | [8] 52.8% | [10] 56.7% | [20] 96.2% | [12] 61.3% | [13] 36.5% | [14] 60.7% | [15] 70.7% | [16] 47% | [17] 82.5% | [18] 72.7% | [19] 46.6%

O=C(/C=C/c1cccnc1)NCCCCC1CCCN(C(=O)c2ccccc2)C1 (configuration not stated)
inactive: [1] 70.1% | [2] 98.5% | [3] 65.3% | [4] 85.1% | [5] 29% | [7] 49% | [8] 71.7% | [10] 33.4% | [20] 83.7% | [12] 82.6% | [13] 109% | [14] 74% | [16] 28% | [17] 109% | [18] 18.7% | [19] 42%
active: [6] 1.41% | [15] 4.84%

COc1cc(C2NC(c3ccc(Cl)cc3)C(C)/C(=N/NC(N)=S)C2C)cc(OC)c1OC (configuration not stated)
inactive: [1] 92.6% | [2] 85.9% | [3] 97.7% | [4] 99% | [5] 100% | [6] 65.6% | [7] 94.9% | [8] 91.1% | [10] 117% | [20] 73% | [12] 101% | [13] 85.9% | [14] 101% | [15] 117% | [16] 88.8% | [17] 103% | [18] 92.7% | [19] 81.9%
